The list is not random: actives were taken first. Their share in the collection is about 6.8%.
SW480 rerep = A quantitative high throughput screen for small molecules that induce DNA re-replication in SW480 colon adenocarcinoma cells. actives 1.8% (n = 340,000). Potency, µM (highest dose often 46.1 µM), inactives show top-dose re-replication activation, usual class: activators. SW480 DNA re-replication, Hoechst DNA content imaging, 48 h; note: % of control where 0% means no effect; nearly all actives have a fitted effect of over 55% in size
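Image-based read-out: total Hoechst fluorescence of nuclei (405 nm excitation, 500-530 nm emission), with hits raising the fraction of high-intensity nuclei. SW480 colon cells incubated 48 hr with compounds at 37 C.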
MCF10A rerep = A quantitative high throughput screen for small molecules that induce DNA re-replication in MCF 10a normal breast cells | MCF 10A DNA re-replication, Hoechst nuclear intensity, 48 h | Potency, µM (top dose mostly 46.1 µM), for inactives: top-dose activity, positive = re-replication, hits mostly activators | actives 2.9% (n = 350,000) | AID 624296, 2012; note: % of control where 0% means no effect; nearly all actives have a fitted effect of over 50% in size
KB-V1 MDR tox = qHTS assay for MDR1-selective chemotherapeutics: Primary screen using the drug-selected MDR subline cells KB-V1; actives 3.4% (n = 400,000); Potency, µM (titrated, usually from 46.1 µM), hits mostly cytotoxic; KB-V1 MDR cells viability, CellTiter-Glo, 72 h; note: % is set by controls: 0 for no effect and ±100 for the full control effect; nearly all actives have a fitted effect of over 60% in size
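Compound-treated KB-V1 multidrug-resistant cells, 72 h, 37 degrees C; viability by CellTiter-Glo. Fitted qHTS curves give the values.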
PTAP TSG101 blk = qHTS Assay for Iinhibitors of HIV-1 Budding by Blocking the Interaction of PTAP/TSG101; Potency, µM (top dose mostly 115 µM), inactives show top-dose activity change, negative = inhibition, actives largely listed as inhibitors; 340,000 tested, under 10 active; Tumor susceptibility gene 101 protein (Homo sapiens), Q99816; Fluorescence polarization, FITC-PTAP peptide / Tsg101 binding; active = well fitted inhibition curve with a large enough effect in the main read-out, with a control signal flat, not every such curve was filed as active; inconclusive = small, poorly fitted or top-dose-only effect, or effect the other way, or a change in a side signal; inactive = no such curve, though single readings can be large or run the other way; note: % of control where 0% means no effect
Target sequence (Q99816 whole entry, looked up): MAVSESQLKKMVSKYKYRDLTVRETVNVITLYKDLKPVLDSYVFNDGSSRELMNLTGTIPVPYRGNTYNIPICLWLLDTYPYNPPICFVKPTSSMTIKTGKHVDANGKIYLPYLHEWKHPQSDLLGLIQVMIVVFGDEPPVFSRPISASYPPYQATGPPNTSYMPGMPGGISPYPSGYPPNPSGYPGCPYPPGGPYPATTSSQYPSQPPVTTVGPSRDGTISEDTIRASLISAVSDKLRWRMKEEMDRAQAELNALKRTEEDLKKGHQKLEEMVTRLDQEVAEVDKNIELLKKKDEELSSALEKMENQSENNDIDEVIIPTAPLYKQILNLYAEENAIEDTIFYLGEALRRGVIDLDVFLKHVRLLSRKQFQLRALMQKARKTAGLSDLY
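Tsg101 binding domain (10 uM final) was mixed with compound and a FITC-labeled PTAP peptide (50 nM final) in HEPES pH 7.5 buffer with NaCl, Tween 20, EDTA and TCEP; fluorescence polarization was read after 20 min at r.t.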
PINK1 expr mod = A Quantitative High throughput Screen to Identify Chemical Modulators of PINK1 Expression; Potency, µM (highest dose often 76.6 µM), for the others: at the highest dose activation (PINK1 increase), actives largely listed as activators; actives 0.2% (n = 410,000); AID 624263, 2012; PINK1 immunofluorescence, high-content cytometry, 24 h; active = well fitted activation curve with a large enough effect; inconclusive = small, poorly fitted or top-dose-only effect; cell line not stated here; note: % of control where 0% means no effect; nearly all actives have a fitted effect of over 65% in size
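Readout is PINK1 immunofluorescence, quantified alongside mitochondrial, cell and nuclear markers by laser-scanning microplate cytometry. Cells from a stable line were exposed to compound titrations (5 concentrations) for 24 hours, with CCCP controls.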
KB-3-1 tox = qHTS assay for MDR1-selective chemotherapeutics: Primary screen using the parental adenocarcinoma cell KB-3-1 | AID 1347075, 2019 | actives 1.4% (n = 400,000) | Potency, µM (top dose mostly 46.1 µM), hits mostly cytotoxic | KB-3-1 viability, CellTiter-Glo ATP luminescence, 72 h; note: % is set by controls: 0 for no effect and ±100 for the full control effect; nearly all actives have a fitted effect of over 60% in size
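Parental KB-3-1 viability, qHTS format: 72 h compound exposure, 37 °C; CellTiter-Glo; media-only wells and DMSO plates as controls; concentration-effect fits on corrected data.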
* hit, by the source's call; i = inactive; ? = inconclusive; nt = no result given; ! = repeats disagree; [ ] = dose if it differs, or a comment. Unless noted, calls come from the whole dose curve; as a rule, active = well fitted curve in the direction sought with a large enough effect; inconclusive = small, poorly fitted or top-dose-only effect, or another doubt; inactive = no such curve, though single readings can be large; an effect the other way counts as inactive or inconclusive. Potency is the fitted concentration of half-maximal effect.

SMILES	SW480 rerep	MCF10A rerep	KB-V1 MDR tox	PTAP TSG101 blk	PINK1 expr mod	KB-3-1 tox
CC(C)COc1ccc(CSCCNC(=S)Nc2ccccc2)cc1	?	?	26µM*	-2%	?	i
Cc1ccc(OCCN2CCN(C(=O)CCC(=O)Nc3nnc(CC(C)C)s3)CC2)cc1	-1%	?	8.2µM*	-3%	0%	?
O=c1[nH]c(N/N=C/c2ccccc2Br)nnc1-c1ccccc1	nt	?	i	-4%	3%	i
Cc1ccc(CC(=O)Nc2ccc3c(c2)N(C)C(=O)c2ccccc2S3)cc1	nt	nt	18µM*	nt	0%	i
CCCC(=O)NC(c1ccc(OC)c(OC)c1)c1cc(Cl)c2cccnc2c1O (centres undefined)	1.8µM*	8.2µM*	23µM*!	-2%	-1%	?
O=C(Nc1cccc(C(F)(F)F)c1)c1cccc2c(-c3cccnc3)coc12	nt	nt	i	nt	4%	i
O=C1NC[C@@H](c2ccccc2)OC(=O)[C@@H](Cc2ccc(F)cc2)CC/C=C/C[C@H]1CC(=O)N(CCO)Cc1ccccc1	4.6µM*	?	?	-4%	-1%	?
CCOCCCn1c(SCC(=O)Nc2cccc(OC)c2)nc2ccccc2c1=O	-1%	0%	?	-8%	4%	i
Fc1ccc(-c2csc3ncnc(N4CCc5ccccc5C4)c23)cc1	17%	10µM*	?	-2%	18%	i
CC(C)=CCc1c(O)ccc(C(=O)Cc2ccccc2)c1O	4%	21µM*	i	-7%	4%	i
Cc1cc(C)nc(Nc2ccccc2F)n1	23µM*	5%	i	2%	3%	i
COc1ccccc1NC(=S)NC(=O)c1ccc(-c2ccc(Cl)cc2)o1	-1%	?	i	-3%	?	i
O=C(NCCO)C(=O)Nc1cc2c3c(c1)CC(=O)N3CCC2	1%	0%	i	-2%	-1%	i
COc1ccc(-c2cc(C(=O)N3CCCC3)c3ccccc3n2)cc1	-7%	1%	i	-4%	1%	?
Cc1ccc(C)c(N2CCN(CCCNC(=O)Cn3cc4c(n3)CCCCC4)CC2)c1	13%	?	21µM*	0%	-1%	?
CC(=O)NCCNc1ncnc2ccc(-c3ccccc3C(F)(F)F)cc12	nt	nt	nt	nt	0%	nt
COc1ccc(-c2cc(C(F)(F)F)nc(S(=O)(=O)CCCC(=O)Nc3cccnc3Cl)n2)cc1OC	3%	12µM*	i	-3%	5%	i
CO[C@H]1[C@H](O[C@H]2O[C@@H](C)[C@@H](O[C@@H]3C[C@](C)(O)[C@H](OC(=O)CC(C)C)[C@H](C)O3)[C@@H](N(C)C)[C@@H]2O)[C@@H](CC=O)C[C@@H](C)[C@@H](O)/C=C\C=C/C[C@@H](C)OC(=O)C[C@H]1OC(C)=O	-3%[20.6 µM]	2%[20.6 µM]	nt	nt	nt	nt
COc1cc(/C=N/OCC(=O)NC2CCCCC2C)ccc1OCc1ccc(Cl)cc1 (centres undefined)	-2%	16µM*	8.2µM*	-1%	-1%	?
Cc1csc(NC(=O)c2cc3c(s2)-c2ccccc2OC3)n1	19%	15µM*	i	-1%	9%	i
CC(=O)c1cccc(Nc2cc(C)nc3ccc(C)cc23)c1	3%[9.22 µM]	-31%	?	-2%	3%	?
CCCN1CNc2c(c(=O)[nH]c(=S)n2CCc2ccccc2OC)C1	nt	nt	nt	nt	-1%	nt
Cc1cccc(OCCSc2nc3ccc(NC(=O)c4cccs4)cc3s2)c1	nt	nt	i	nt	2%	i
COc1ccc(NC(=O)CN2CCCN(S(=O)(=O)c3ccc(Br)cc3)CC2)c(OC)c1	nt	nt	?	nt	1%	?
CCOC(=O)C1=C(C)Nc2ncnn2C1c1cc(Br)ccc1F (centres undefined)	-4%[9.22 µM]	?	21µM*	-11%	9%	?
SMILES	SW480 rerep	MCF10A rerep	KB-V1 MDR tox	PTAP TSG101 blk	PINK1 expr mod	KB-3-1 tox
O=C(CN1C(=O)COc2ccc(S(=O)(=O)N3CCOCC3)cc21)N1CCN(c2ccc(F)cc2)CC1	nt	nt	?	nt	0%	i
c1ccc2c(N3CCCCCC3)nc(-c3ccncc3)nc2c1	0%	?	18µM*	0%	-3%	i
COc1ccc(C(CC(=O)Nc2cc(OC)c(OC)c(OC)c2)N2Cc3ccccc3C2=O)cc1 (centres undefined)	nt	nt	nt	nt	1%	nt
CC(C)N1CCN(c2ccc(OC[C@H]3CO[C@](Cn4cncn4)(c4ccc(Cl)cc4Cl)O3)cc2)CC1	?	?	?	-2%	6%	?
Cc1nc2c3ccccc3nc(SCC(=O)c3ccc(Cl)cc3)n2n1	-90%	?	10µM*	1%	?	i
CC(=O)c1cccc(-c2ccnc3c2CC(C(=O)Nc2ccc(F)c(Cl)c2)O3)c1 (centres undefined)	nt	nt	21µM*	nt	1%	?
CCOc1cc(OCC)cc(C(=O)Nc2cccc(-c3nc4ccccc4[nH]3)c2)c1	nt	nt	?	nt	-2%	i
CCOc1ccc(C(=O)c2cn(CC(=O)Nc3ccc4c(c3)OCO4)c3ccc(OCC)cc3c2=O)cc1	nt	nt	i	nt	3%	i
CN=C1SC(CC(=O)Nc2sc(C)c(C)c2C(=O)OC)C(=O)N1C (centres undefined)	-3%	?	?	-3%	nt	i
Cc1ccc2c(c1)-c1nc(-c3ccc4c(c3)NC(=O)CO4)cc(-c3ccc(F)cc3)c1CO2	nt	nt	i	nt	3%	i
CN(CC(=O)Nc1ccccc1Oc1ccccc1)Cc1ccccc1F	7%	8.2µM*	?	-4%	?	i
O=C(NCc1ccccc1)C(c1cccs1)N(C(=O)c1csnn1)C1CC1 (centres undefined)	2%	0%	18µM*	-8%	-4%	i
CCCN(CCC)C(=O)c1cc(-c2ccc3c(c2)OCO3)nc2ccccc12	?	?	18µM*	-2%	4%	i
Cc1c(OC(C)C(=O)O)ccc2c3c(c(=O)oc12)CCCC3 (centres undefined)	-4%	-2%	i	-4%	3%	i
O=C(O)c1ccc(N2CCCCCC2)c(N2C(=O)c3ccccc3C2=O)c1	-7%	-6%	i	-1%	1%	i
c1ccc(CN2CCC(=NNc3nc4ccccc4[nH]3)CC2)cc1	23µM*	?	i	-1%	-2%	i

Bioassay records: PubChem BioAssay, National Center for Advancing Translational Sciences (NCATS)
